The results in this text go back to the supplement of paper PMC10127200.

Molecules are shown by their SMILES.

The assay relates to OVCAR4. The assay can be described thus: Euclidean distance of Cell Painting phenotypic profile (signed KS, 77 features) to DMSO centroid (dimensionless distance); 5 or 10 uM (library dependent); higher = stronger phenotypic change vs DMSO (phenoactivity). Particulars: 48 h. The method, boiled down:
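At 10 or 5 uM, as set by the library, and 0.1% DMSO final, compounds were applied for 48 h to five cancer lines and one healthy fibroblast line. Stained cells were imaged confocally at 20X in 9 fields per well, and Harmony extracted 77 features scored as signed Kolmogorov-Smirnov statistics against vehicle wells on the same plate. Profiles underwent plate-position correction, correlation weighting and replicate averaging at the top dose. Phenoactivity is the Euclidean distance from each such profile to the median vehicle profile.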
In turn, `Nc1cccc(-c2cc3c(Oc4cccc(O)c4)ncnc3[nH]2)c1` returned an Euclidean distance of 3.29.

`C=CCc1cc(OC)c(O)c(C(=O)NCCO)c1` [Alibendol] gave an Euclidean distance of 0.912. In the case of `NS(=O)(=O)c1cc2c(cc1Cl)NCNS2(=O)=O` [Hydrochlorothiazide] it was 0.927; in that of `CCCc1nc2c(C)cc(-c3nc4ccccc4n3C)cc2n1Cc1ccc(-c2ccccc2C(=O)O)cc1` [Telmisartan], 1.02; in that of `CCCNC(=O)Nc1ccc(Oc2ncnc3cc(OC)c(OC)cc23)cc1Cl`, 1.05. `COc1cc(Nc2nc3ccccc3nc2NS(=O)(=O)c2ccc(NC(=O)c3ccc(C)c(OC)c3)cc2)cc(OC)c1` showed an Euclidean distance of 1.07. As for `C[C@@]1(c2cc(-c3cncnc3)c(F)cc2F)CCSC(N)=N1`, the figure is 0.965; as for `CCCCCCCCCCCCc1ccc(S(=O)(=O)Nc2nncs2)cc1`, 1.51.

`Cc1ccc(-n2nc(C(C)(C)C)cc2NC(=O)Nc2ccc(OCCN3CCOCC3)c3ccccc23)cc1` [BIRB 796 (Doramapimod)] yielded an Euclidean distance of 1.21. As for `O=S(=O)(NCCNC/C=C/c1ccc(Br)cc1)c1cccc2cnccc12`, the Euclidean distance worked out at 1.89. In the case of `CCOC(=O)CCNc1cc(N2CCc3ccccc3CC2)nc(-c2ccccn2)n1` it was 1.95. In the case of `NC(=O)Nc1cc(-c2cccc(F)c2)sc1C(=O)N[C@H]1CCCNC1` it was 4.24. For `CNC(=O)CN(CCN(CCN(CC(=O)[O-])CC(=O)NC)CC(=O)[O-])CC(=O)[O-].[Gd+3]` [Gadodiamide], the Euclidean distance was 1.1. In turn, `COc1ccc2[nH]c([S@@+]([O-])Cc3ncc(C)c(OC)c3C)nc2c1` [NEXIUM (esomeprazole magnesium)] showed an Euclidean distance of 1.65. In turn, `CC(C)(C)NCC(O)COc1cccc2c1CC(O)C(O)C2` (configuration not stated) [Nadolol] returned an Euclidean distance of 1.11. `C[C@@H]1C(=O)O[C@H]2C[C@@]34[C@H]5C[C@@H](C(C)(C)C)[C@]36[C@@H](OC(=O)[C@@H]6O)O[C@@]4(C(=O)O5)[C@]21O` [Ginkgolide A] returned an Euclidean distance of 1.21. `CS(=O)(=O)c1cccc(CNc2nc(Nc3ccc4c(c3)CCC(=O)N4)ncc2C(F)(F)F)c1` yielded an Euclidean distance of 1.34.
